# MCF10A rerep: DNA re-replication induction in MCF 10a cells. MCF 10A DNA re-replication, Hoechst nuclear intensity, 48 h. Potency, µM (series often up to 46.1 µM), usual class: activators. 350,000 tested, 2.9% active. AID 624296; also: nearly all actives have a fitted effect of over 50% in size
# KB-V1 MDR tox: kills drug-selected multidrug resistant KB-V1 cells; KB-V1 MDR cells viability, CellTiter-Glo, 72 h; 400,000 tested, 3.4% active; AID 1347076; Potency, µM (doses to about 46.1 µM), usual class: cytotoxic; also: nearly all actives have a fitted effect of over 60% in size
#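 Cells of the MDR subline KB-V1 are plated, dosed with compound at multiple concentrations, and incubated 72 h at 37 degrees C; CellTiter-Glo is then added and luminescence read after 10 min.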
# SW480 rereplic: DNA re-replication induction in SW480 cells. SW480 DNA re-replication, Hoechst DNA content imaging, 48 h. Potency, µM (doses to about 46.1 µM), hits mostly activators. 340,000 tested, 1.8% active. AID 624297; also: nearly all actives have a fitted effect of over 55% in size
#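 DNA re-replication was detected as more nuclei of elevated Hoechst intensity after 48 hr exposure to compound (23 nL pinned per well of 250 cells).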
# KB-3-1 tox: KB-3-1 parental cell cytotoxicity. 400,000 tested, 1.4% active. AID 1347075. KB-3-1 viability, CellTiter-Glo ATP luminescence, 72 h. Potency, µM (highest dose often 46.1 µM), usual class: cytotoxic; also: nearly all actives have a fitted effect of over 60% in size
#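 Cytotoxicity measured as CellTiter-Glo luminescence after 72 h at 37 C. Compound titrations were pinned onto drug-naive KB-3-1 parental adenocarcinoma cells grown in DMEM with 10% FBS, and normalized data fitted to concentration-response curves.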
# ELG1 repair inh: ELG1-dependent DNA repair inhibition | HEK293T ELG1-luciferase reporter, luminescence, 16 h; DNA damage induced by 5-fluorouridine | Potency, µM (titrated, usually from 46.1 µM), actives largely listed as inhibitors | 330,000 tested, 2.3% active | AID 504467; also: nearly all actives have a fitted effect of over 55% in size
#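 Cells (2,000 per well) received 5-fluorouridine plus test compound or DMSO and were incubated 16 hr at 37 °C, 5% CO2. Luciferase activity was read by luminescence 30 min after ONE-Glo addition; signal suppression marked inhibition of damage-induced ELG1 function.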
# Numbers stand for hits; – = inactive; ? = inconclusive; · = no result shown; [ ] = remark or other dose. Most compounds without a hit are left out; they make up all but 8.1% or so of the library. Calls follow the shape of the dose curve; as a rule, active = well fitted curve in the direction sought with a large enough effect; inconclusive = small, poorly fitted or top-dose-only effect, or another doubt; inactive = no such curve, though single readings can be large; an effect the other way counts as inactive or inconclusive.
SMILES,MCF10A rerep,KB-V1 MDR tox,SW480 rereplic,KB-3-1 tox,ELG1 repair inh
CN(Cc1ccc(F)cc1)S(=O)(=O)c1nnc(NC(=O)c2ccccc2)s1,?,–,–,–,–
Cc1ccc(SCCNC(=S)Nc2ccccc2)cc1,–,–,–,–,·
COc1cc(OC)cc(C(=O)Nc2cccc(NC(C)=O)c2)c1,–,–,–,–,–
Oc1c(Br)cc(Br)cc1C=Nc1ccc2c(c1)OCCO2,–,–,–,–,?
CN1CCC(=C2c3ccccc3C=Cc3ccccc32)CC1,?,?,?,–,–
CC(=O)C1=C(C)Nc2ncnn2C1c1cccc(Br)c1 (centres undefined),–,–,–,–,–
CCCOc1ccc(/C=N/Nc2cccc([N+](=O)[O-])c2)c(O)c1,?,–,–,?,?
CC(C)(C)[C@H]1COC(=O)[C@@H](Cc2ccc(F)cc2)CC/C=C/C[C@@H](CC(=O)N[C@H](CO)Cc2ccccc2)C(=O)N1,–,–,–,–,–
CCOc1ccc(N(C(=O)c2ccccc2F)S(=O)(=O)c2ccc3c(c2)n(C)c(=O)n3C)cc1,·,–,·,–,·
CCC(O)(CC)C(=O)NN(C(=O)Nc1csc2c1CCCC2)c1ccccc1,?,–,–,–,–
COc1cc(C)c(C2NC(=O)c3ccccc3N2)cc1C (centres undefined),7.31µM,?,7.31µM,2.59µM,·
Cc1noc(C)c1COC(=O)c1ccccc1Sc1ccccc1C#N,–,?,–,–,23.1µM
O=C(c1ccco1)N1CCN(c2nc(C3CC3)nc3sc4c(c23)CCCC4)CC1,–,21µM,–,–,?
O=C(NC1=NCCS1)c1ccc(Cl)c(S(=O)(=O)N2CCc3ccccc32)c1,?,13µM,–,?,?
O=C(c1ccc(Oc2ccc(C(F)(F)F)cn2)cc1)N1CCN(c2ccccc2)CC1,–,21µM,–,?,–
Cc1ccc(C)c(C(=O)Nc2cc(C)nn2-c2nc(C)cc(C)n2)c1,?,?,–,20.6µM,?
COc1ccc(/C=C2\SC(=S)N(Cc3cccnc3)C2=O)cc1C,–,?,–,?,?
CN(C)CC(C)(C)CNC(=S)Nc1ccc(S(=O)(=O)N2CCOCC2)cc1,–,?,26µM,–,–
COc1ccc(-c2ccc(CN3C(C)C(=O)N(Cc4cn(CCC5OCCCO5)nn4)CCS3(=O)=O)cc2)cc1 (centres undefined),·,?,·,–,·
O=C(Nc1ccccc1)C1=C[C@@H](C2CCCCC2)C[C@@H](OCc2ccc(CO)cc2)O1,16µM,–,?,?,?
S=C(NC1CCCCC1)N1CCc2ccccc2C1,–,14.6µM,–,?,?
CCOC(=O)Cc1csc(NC(=O)c2csc(C)c2)n1,–,16µM,–,–,–
O=C(C1CCN(S(=O)(=O)c2cccc3cccnc23)CC1)N1CCN(c2ccccn2)CC1,–,–,–,–,–
CCOC(=O)Nc1ccc(S(=O)(=O)N2CCOCC2)cc1,–,–,–,–,–
CC1Cc2ccccc2N1C(=O)CN1CCC(n2nnc3cc(C(F)(F)F)ccc32)CC1 (centres undefined),–,–,–,?,21µM
SMILES,MCF10A rerep,KB-V1 MDR tox,SW480 rereplic,KB-3-1 tox,ELG1 repair inh
Cc1ccc(Cc2c(-c3ccc(C#N)cc3)nc3ccc(Br)cn23)cc1,·,–,·,?,·
O=C(NC(=S)Nc1ncccn1)c1ccc(Cl)cc1Cl,–,–,–,–,?
Cc1ccc(S(=O)(=O)NC(=O)Nc2ccc(N(C)C)cc2)cc1,–,–,7.3µM,?,?
COc1ccc2nc(NC(=O)C3CCN(S(=O)(=O)c4cccs4)CC3)sc2c1,–,23.1µM,–,?,10.3µM
O=C(Oc1ccc2ccc(=O)oc2c1)C1CCCCC1,–,?,–,–,–
O=C(NCCC1=CCCCC1)C(=O)NCC(c1ccco1)N1CCN(c2ccccc2)CC1 (centres undefined),?,?,?,–,–
CCCCNC(=O)O[C@H]1C[C@@H]2CCN3C(=O)CCC[C@H]([C@H]1CC)[C@H]23,–,–,–[9.22 µM],–,–
Cc1ccc(-c2cn(-c3ccc(SC(F)F)cc3)c3[n+]2CCC3)cc1,–,–,–,2.1µM,?
Cc1ccc(C2CC(=O)c3cnc(N4CCN(c5ccccc5)CC4)nc3C2)cc1 (centres undefined),–,5.17µM,–,?,–
COc1cc(C(=O)Nc2cc(-c3ccccc3)[nH]n2)cc(OC)c1OC,–,18.4µM,–,?,?
CCN(CC)C(=O)c1[nH]cnc1C(=O)Nc1ccc(OC)cc1,–,–,1.8µM,?,–
COCCNC(=O)CCn1nc(-c2ccc(C)cc2)c2ccccc2c1=O,–,–,–,–,–
Cc1cccc(COc2ccc(/C=N/NC(=O)c3nnn(-c4nonc4N)c3COc3ccc(F)cc3)cc2)c1,14.6µM,–,?,?,?
CCc1ccc(CNC(=O)c2nn(C)c3c2CS(=O)(=O)c2ccccc2-3)cc1,–,–,–,–,?
COc1ccc2[nH]c(=O)c(CN(Cc3ccco3)C(=O)c3ccccc3)cc2c1,?,–,?,?,–
CCOC(=O)c1ccc(N2C(=O)c3n[nH]c(C)c3C2c2ccc(OC)cc2)cc1 (centres undefined),?,5.17µM,–,–,?
COCc1cc(C)nc(SCC(=O)Nc2ccccc2N2CCOCC2)c1C#N,20.6µM,–,?,–,–
Oc1cccc2ccc(/C=C/c3cccs3)nc12,?,–,11µM,?,?
O=C(Oc1cc2oc(=O)cc(-c3ccccc3)c2cc1Cl)C1CCCCC1,?,?,?,–,16µM
CCn1c(SCC(=O)Nc2nccs2)nnc1-c1ccc(S(=O)(=O)N2CCCCCC2)cc1,–,?,–,–,20.6µM
Cc1cccc(NC(=O)c2ccc(S(=O)(=O)NCc3cccnc3)cc2)c1,–,20.6µM,–,?,14.6µM
CC(C)N(C(=O)COC(=O)Cn1cnc2ccccc21)c1ccccc1,–,–,–,–,–
COc1ccc(C2(C)NC(=O)N(CC(=O)NC3CC3)C2=O)cc1 (centres undefined),–,–,–,–,–
CCOc1ccc2[nH]c(=O)c(CN(Cc3ccco3)C(=O)c3cccc(F)c3)cc2c1,–,–,–,–,–
O=c1[nH][nH]c2c1[C@H](CCc1cccc(Cl)c1)O[C@H](C1CCCC1)C2,·,–,·,–,·
COc1cc(OC)c(NC(=O)CS(=O)(=O)Cc2nc(-c3ccc(C)cc3)oc2C)cc1Cl,–,–,–,–,?

# Compound activity deposited in PubChem BioAssay by National Center for Advancing Translational Sciences (NCATS).
